Values joined by “and” are separate entries in the source; they are usually repeats but may differ in a detail not shown here. Equal values may be shown once. Results filed as inconclusive are left out. Active and inactive are the calls of the source. Unless noted, calls come from the whole dose curve; as a rule, active = well fitted curve in the direction sought with a large enough effect; inconclusive = small, poorly fitted or top-dose-only effect, or another doubt; inactive = no such curve, though single readings can be large; an effect the other way counts as inactive or inconclusive.
Tests used:
[1] = Cell Viability - BJ (AID 421; calls by dose curve;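 note: potency is the fitted concentration of half-maximal effect; cells exposed to compound for 40 hours at 37 °C before readout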); conditions: BJ fibroblast viability, qHTS
In short: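 Cytotoxicity as drop in intracellular ATP (CellTiter-Glo, 20 min RT) after 40 hr compound exposure of BJ fibroblasts at 37 °C. Titrations scaled between DMSO and 100 uM tamoxifen, Hill-fitted for AC50.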

[2] = Cell Viability - Jurkat (AID 426;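 active = dose-dependent loss of cell ATP signal giving a full or clear fitted curve, ranked by lower potency value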;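 note: potency is the fitted concentration of half-maximal effect; cells exposed to compound for 40 hours at 37 °C before ATP read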); conditions: qHTS
In short: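 Cells of the human T-cell leukemia line Jurkat (E6-1) are seeded at 5000 per well, treated with compound across a concentration range for 40 hours at 37 °C, then lysed with CellTiter-Glo; luminescence reports ATP.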

[3] = Cell Viability - Hek293 (AID 427;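 active = compounds whose dose-response curve shows a full or clear partial loss of cell viability, called from curve shape rather than a numeric limit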;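 note: potency is the fitted concentration of half-maximal effect; cells exposed to compound for 40 hours at 37 °C before reading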); conditions: qHTS
In short: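 Luminescent ATP content (CellTiter-Glo, 20 min at room temperature) was measured after a 40 hr, 37 °C compound exposure of HEK293 cells. AC50 values came from Hill-equation fits of qHTS concentration-response data normalized to DMSO and 100 uM tamoxifen.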

[4] = Cell Viability - HepG2 (AID 433; calls by dose curve;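 note: potency is the fitted concentration of half-maximal effect; potency for ATP loss meaning cytotoxicity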); conditions: qHTS
In short: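 Read-out is luciferase-based quantitation of cellular ATP as a measure of viable HepG2 cells after 40 h treatment at 37 °C. Signal decrease is scaled between DMSO-only and 100 uM tamoxifen controls, with AC50 fitted by the Hill equation.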

[5] = Cell Viability - SK-N-SH (AID 435; calls by dose curve;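 note: potency is the fitted concentration of half-maximal effect; compound exposure lasted 40 h at 37 °C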); conditions: SK-N-SH neuroblastoma cell viability qHTS
In short: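 Luminescent ATP signal served as the viability read-out after 40 hours of compound treatment of human neuroblastoma SK-N-SH cells. Concentration-response data, scaled between DMSO and 100 uM tamoxifen, gave AC50 values by standard Hill modeling.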

[6] = target: Mitogen-activated protein kinase 10 (Mus musculus) (UniProt Q61831); test: JNK3 AlphaScreen Assay (AID 530; active = well fitted curve in either direction with a large enough effect, not every such curve was filed as active;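 note: kinase came from lysate of stimulated human HepG2 cells; signal reports phosphorylation of biotinylated GST-cJun 1-79 at Ser73 with 10 µM ATP; % is set by controls: 0 for no effect and ±100 for the full control effect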); conditions: JNK3 lysate, c-Jun phosphorylation; series mostly up to 57.1 µM
In short: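 qHTS titrations with 15 min compound pre-incubation before adding ATP (10 uM final). Read-out: AlphaScreen of Ser73-phosphorylated biotin-GST-cJun using HepG2 lysate JNK3 activated by IL-1β and TNFα.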

[7] = Cell Viability - N2a (AID 540); conditions: N2a mouse neuroblastoma cell viability; at 92.2 µM (top of the series);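 note: cells exposed to compound for 40 h at 37 °C; plate controls were DMSO alone for no effect and tamoxifen control for full effect; nearly all actives have a fitted effect of over 45% in size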
In short: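 Cytotoxicity was scored as loss of cellular ATP in N2a cells, a mouse neuroblastoma line. Compounds are applied in a qHTS concentration series for 40 hr at 37 °C.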

[8] = Cell Viability - NIH 3T3 (AID 541); conditions: NIH 3T3 cell viability, qHTS; activity change, negative = cytotoxicity: at 92.2 µM (top of the series);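 note: plate controls were DMSO alone for no effect and tamoxifen positive control for full effect; nearly all actives have a fitted effect of over 25% in size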
In short: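 Cells seeded at 1000/well, rested 5 hr at 37 °C, then dosed and incubated 40 hr at 37 °C. CellTiter-Glo added, 20 min room temperature, luminescence read. AC50 by Hill fit.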

[9] = Cell Viability - HUV-EC-C (AID 542); conditions: HUV-EC-C endothelial cell viability, qHTS; series mostly up to 92.2 µM; note: % is set by controls: 0 for no effect and ±100 for the full control effect; nearly all actives have a fitted effect of over 35% in size
In short: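 Cells were seeded at 1000 per well and incubated 5 hr at 37 °C before compound addition. After 40 hr at 37 °C, CellTiter-Glo reagent was added for 20 min and luminescence read. AC50 values came from Hill-equation modelling.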

[10] = Cell Viability - Renal Proximal Tubule (AID 545); conditions: renal proximal tubule cells viability; at 91.7 µM (top of the series), primary cells of rat origin unless noted; note: nearly all actives have a fitted effect of over 40% in size
In short: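 Luminescent ATP signal (CellTiter-Glo) served as the viability read-out after 40 hr compound exposure of freshly isolated rat proximal tubule cells at 37 °C. Concentration-dependent ATP loss was fitted with the Hill equation to give AC50.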

[11] = Cell Viability - Mesenchymal (AID 546); conditions: mesenchymal cells viability, qHTS; series mostly up to 91.7 µM;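 note: cells exposed to compound for 40 hours before reading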
In short: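 CellTiter-Glo luminescence (intracellular ATP, 20 min room temperature) after 40 hr compound exposure at 37 °C of 1000 glomerulus-derived human kidney mesenchymal cells/well; AC50 values obtained by fitting qHTS concentration-response data to the Hill equation.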

[12] = Cellular Toxicity (caspase-3) Jurkat (AID 655); conditions: Jurkat caspase-3 activation, luminescence, DMSO = 0%, tamoxifen = 100%; at 92.2 µM (top of the series);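 note: cells exposed to compound for 16 h at 37 °C before reading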
In short: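 5000 Jurkat cells/well; compound 16 hr, 37 °C; Caspase-Glo 3/7 added, 20 min RT; luminescence read. Norm: DMSO = 0%, tamoxifen 100 uM = 100%. AC50, Hill model.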

[13] = Cellular Toxicity (caspase-3) HUV-EC-C (AID 656); conditions: HUV-EC-C cells, caspase-3 activation (apoptosis), vehicle = 0, 100 µM tamoxifen = 100%; series mostly up to 92.2 µM
In short: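 qHTS; HUV-EC-C, 1000 cells/well; 5 hr settle, 16 hr cmpd, 37°C; Caspase-Glo 3/7, 20 min RT; luminescence. Norm: DMSO = 0%, tamoxifen 100 uM = 100%. Hill-fit AC50.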

[14] = Cellular Toxicity (caspase-3) SHSY5Y (AID 657); conditions: SH-SY5Y caspase-3 activation, DMSO zero, 10 µM staurosporine = 100%; series mostly up to 91.7 µM;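 note: cells exposed to compound for 16 hours at 37 °C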
In short: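 qHTS, SH-SY5Y, 1500 cells/well, 5 h pre-incubation 37 °C; compound 16 h 37 °C; Caspase-Glo 3/7 1 h RT; luminescence. Norm.: DMSO = 0, 10 uM staurosporine = 100%. Hill fit → AC50.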

[15] = Cellular Toxicity (caspase-3) Renal Proximal Tubule (AID 667); conditions: renal proximal tubule cells; at 91.7 µM (top of the series), primary cells freshly taken from rat, solvent-only wells 0%, staurosporine 100% unless noted;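 note: cells exposed to compound for 16 hours at 37 °C before detection; 0% = DMSO basal and 100% = 10 µM staurosporine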
In short: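 AC50 derived by standard Hill fit of concentration-response data, normalized between DMSO basal and 10 uM staurosporine as 100% stimulation. Cells: primary rat kidney proximal tubule, 16 h treatment at 37 °C.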

[16] = target: Cytochrome P450 3A4 (Homo sapiens) (UniProt P08684); test: qHTS Assay for Inhibitors and Substrates of Cytochrome P450 3A4 (AID 884); conditions: recombinant CYP3A4, Luciferin-PPXE luminescence; series mostly up to 57.1 µM; note: nearly all actives have a fitted effect of over 50% in size; note: potency is the fitted concentration of half-maximal effect
Sequence of Cytochrome P450 3A4 (Homo sapiens) (P08684 whole entry, looked up): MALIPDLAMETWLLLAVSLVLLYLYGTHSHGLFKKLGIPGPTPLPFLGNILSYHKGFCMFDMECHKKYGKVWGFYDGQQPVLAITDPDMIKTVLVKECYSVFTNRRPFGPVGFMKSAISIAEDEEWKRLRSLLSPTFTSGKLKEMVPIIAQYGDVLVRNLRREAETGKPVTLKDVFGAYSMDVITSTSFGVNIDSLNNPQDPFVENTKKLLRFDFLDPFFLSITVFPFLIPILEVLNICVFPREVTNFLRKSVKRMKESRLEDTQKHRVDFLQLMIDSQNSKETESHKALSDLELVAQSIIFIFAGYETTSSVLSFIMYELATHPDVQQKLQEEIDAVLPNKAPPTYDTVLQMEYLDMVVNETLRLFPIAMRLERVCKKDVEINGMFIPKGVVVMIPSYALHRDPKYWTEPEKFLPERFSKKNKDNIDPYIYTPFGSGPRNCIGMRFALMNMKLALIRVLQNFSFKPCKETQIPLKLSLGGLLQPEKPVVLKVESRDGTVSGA
In short: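 Luminescent readout of luciferin produced by CYP3A4 (20 nM) dealkylation of Luciferin-PPXE, 25 uM (its KM). NADPH-driven reaction ran 60 min at RT after 10 min compound preincubation; data scaled to 57 uM ketoconazole as 100% inhibition.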

[17] = qHTS assay for small molecule agonists of retinoid X receptor alpha signaling (AID 588544); conditions: HEK293T RXRa-UAS-bla, beta-lactamase reporter, 18 h; 530 nm emission
[18] = qHTS assay for small molecule disruptors of the mitochondrial membrane potential - 1 hr assay (AID 651754; calls by dose curve; note: nearly all actives have a fitted effect of over 35% in size; note: potency is the fitted concentration of half-maximal effect); conditions: series mostly up to 92.2 µM
In short: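 Loss of mitochondrial potential shifts the cationic dye from red mitochondrial aggregates to green cytoplasmic monomers. Cells (HepG2) are treated with compound for 1 hr before a 30 min dye incubation at 37C.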

[19] = qHTS assay for small molecule disruptors of the mitochondrial membrane potential - 5 hr assay (AID 651755; calls by dose curve; note: nearly all actives have a fitted effect of over 40% in size; note: potency is the fitted concentration of half-maximal effect); conditions: JC-1-type ratio dye; series mostly up to 92.2 µM
In short: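 Membrane-potential dye readout: red aggregate (540 ex/590 em) versus green monomer (490 ex/535 em) fluorescence after 30 min dye loading, following 5 hr compound exposure at 37C of overnight-plated HepG2 cells.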

[20] = target: Peroxisome proliferator-activated receptor alpha (Homo sapiens) (UniProt Q07869); test: qHTS assay for small molecule agonists of the peroxisome proliferator-activated receptor alpha (PPARalpha) signaling pathway (AID 651778); conditions: PathHunter PPARalpha complementation, chemiluminescence, 6 h; stronger effect = higher value; note: % of control where 0% means no effect
Sequence of Peroxisome proliferator-activated receptor alpha (Homo sapiens) (Q07869 whole entry, looked up): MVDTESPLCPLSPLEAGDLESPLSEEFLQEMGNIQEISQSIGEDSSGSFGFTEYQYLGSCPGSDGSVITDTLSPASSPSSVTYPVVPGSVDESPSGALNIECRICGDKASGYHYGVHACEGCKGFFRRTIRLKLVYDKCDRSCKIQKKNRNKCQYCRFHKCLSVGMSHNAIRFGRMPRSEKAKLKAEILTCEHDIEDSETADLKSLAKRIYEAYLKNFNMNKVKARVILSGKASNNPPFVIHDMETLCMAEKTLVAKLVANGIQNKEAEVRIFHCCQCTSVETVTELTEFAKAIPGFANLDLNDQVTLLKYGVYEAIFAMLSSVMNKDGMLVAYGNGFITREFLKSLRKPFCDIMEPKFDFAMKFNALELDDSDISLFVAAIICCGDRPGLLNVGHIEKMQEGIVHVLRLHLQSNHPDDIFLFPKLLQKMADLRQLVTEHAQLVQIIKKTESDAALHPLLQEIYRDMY
In short: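 Chemiluminescence from complemented enzyme reported PPARalpha activation in cells after 6 hr of compound treatment at 37 C. The detection reagent was incubated for 60 min at room temperature, and compounds were scored as agonists.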

SMILES | Potency [1] | Potency [2] | Potency [3] | Potency [4] | Potency [5] | outcome [6] | activity change, negative = cytotoxicity [7] | activity change, negative = cytotoxicity [8] | Potency [9] | activity change, negative = cytotoxicity [10] | outcome [11] | caspase-3 activation [12] | outcome [13] | outcome [14] | caspase-3 activation [15] | Potency [16] | max response [17] | Potency [18] | Potency [19] | max response [20]
C1CCC2CCCCC2C1 (stereo not given) | > 92 µM (inactive) | > 92 µM (inactive) | > 92 µM (inactive) | > 92 µM (inactive) | > 92 µM (inactive) | inactive | 2.93% (inactive) | -13.5% (inactive) | inactive | -9.71% (inactive) | inactive | 1.3% (inactive) | inactive | inactive | -7.58% (inactive) | inactive | -13.4% | inactive | inactive | -8.42% (inactive)
NC(=S)Nc1ccccc1 | > 92 µM (inactive) | > 92 µM (inactive) | > 92 µM (inactive) | > 92 µM (inactive) | > 92 µM (inactive) | inactive | -0.295% (inactive) and -0.273% (inactive) | -8.44% (inactive) and 0.7% (inactive) | inactive | -4.19% [at 91.7 µM] (inactive) and 2.38% [at 91.7 µM] (inactive) | inactive | 1.95% (inactive) and -1.01% (inactive) | inactive | inactive | 12.5% [at 91.7 µM] (inactive) and -6.92% [at 91.7 µM] (inactive) | inactive | -11.1% and -12.4% and -6.79% | inactive | inactive | -6.31% (inactive) and -5.47% (inactive) and -0.622% (inactive)
CC(C)c1c(CN(C)[C@@H](C)Cc2ccccc2)n(C)n(-c2ccccc2)c1=O |  |  |  |  |  | inactive |  |  |  |  |  |  |  |  |  | 3.98 µM (active) |  |  |  | 
CC(=O)[C@@H]1CC[C@H]2[C@H]3CC[C@H]4C[C@@H](O)CC[C@]4(C)[C@@H]3C(=O)C[C@@]12C |  |  |  |  |  | inactive |  |  |  |  |  |  |  |  |  |  |  |  |  | 
C[C@]12CC[C@H]3[C@@H](CCC4=CC(=O)CC[C@@]43C)[C@@H]1CC[C@@H]2O | > 92 µM (inactive) | > 92 µM (inactive) | > 92 µM (inactive) | > 92 µM (inactive) | > 92 µM (inactive) |  | -5.73% (inactive) | -90.5% (active) | inactive | -15.1% [at 91.7 µM] (inactive) | inactive | 4.38% (inactive) | inactive | inactive | -4.12% [at 91.7 µM] (inactive) | inactive | 3.81% | inactive | inactive | -2.99% (inactive)
Nc1ccc(Br)cc1 | > 92 µM (inactive) | > 92 µM (inactive) | > 92 µM (inactive) | > 92 µM (inactive) | > 92 µM (inactive) | inactive | -2.5% (inactive) | -14.1% (inactive) | inactive | -3.48% (inactive) | inactive | 5.03% (inactive) | inactive | inactive | -0.502% (inactive) | inactive | 1.14% | inactive | inactive | -1.52% (inactive)
CC(C)(c1ccccc1)c1ccc(O)cc1 | > 92 µM (inactive) | > 92 µM (inactive) | > 92 µM (inactive) | > 92 µM (inactive) | > 92 µM (inactive) | inactive | -9.3% (inactive) | -17.8% (inactive) | inactive | -9.32% (inactive) | inactive | 11.6% (inactive) | inactive | inactive | 4.59% (inactive) |  | -10.3% and -15.2% | 26.6 µM (active) | 33.5 µM (active) | -2.53% (inactive) and 0.007% (inactive)
BrCCBr | > 92 µM (inactive) | > 92 µM (inactive) | > 92 µM (inactive) | > 92 µM (inactive) | > 92 µM (inactive) | inactive | -0.148% (inactive) | -25.3% (inactive) | inactive | -6.16% (inactive) | inactive | -0.244% (inactive) | inactive | inactive | -15.1% (inactive) | inactive | -0.875% and -18.5% | inactive | inactive | -2.04% (inactive) and -4.02% (inactive)
Clc1ccc2ccccc2c1 | > 92 µM (inactive) | > 92 µM (inactive) | > 92 µM (inactive) | > 92 µM (inactive) | > 92 µM (inactive) | inactive | 3.7% (inactive) | 7.96% (inactive) | inactive | -5.07% (inactive) | inactive | 0.888% (inactive) | inactive | inactive | 7.88% (inactive) | inactive | -15.7% | inactive | inactive | 0.9% (inactive)
c1nc[nH]n1 | > 92 µM (inactive) | > 92 µM (inactive) | > 92 µM (inactive) | > 92 µM (inactive) | > 92 µM (inactive) | inactive | -1.04% (inactive) | -5.84% (inactive) | inactive | -1.05% (inactive) | inactive | 0.542% (inactive) | inactive | inactive | 6.18% (inactive) |  | -16.7% | inactive | inactive | 7.97% (inactive)

— PubChem BioAssay (NCATS)
